Most compounds without a hit are left out; they make up all but 0.9% or so of the library.
RGS12 GoLoco inh: qHTS Assay for Inhibitors of RGS12 GoLoco Motif Activity (Red Fluorophore); Guanine nucleotide-binding protein G(i) subunit alpha-1 (Homo sapiens), P63096; Potency, µM (titrated, usually from 61.6 µM), without a hit: at the highest dose activity, negative = inhibition, actives largely listed as inhibitors; 230,000 compounds, 0.44% hits; Gai1:RGS12 GoLoco peptide FP, rhodamine, 10 min; active = well fitted inhibition curve with a large enough effect, not every such curve was filed as active; inactive = no such curve, though single readings can be large or run the other way; note: nearly all actives have a fitted effect of over 30% in size
TexasRed fluor: Total Fluorescence Counterscreen for Inhibitors of the Interaction of Thyroid Hormone Receptor and Steroid Receptor Coregulator 2 | TRb/SRC2 Texas Red total fluorescence interference | Potency, µM (titrated, usually from 106 µM), inactives show at the top dose fluorescence change, negative = quenching | 280,000 compounds, 0.29% hits | AID 1479, 2009; active = well fitted curve in either direction with a large enough effect; inconclusive = small, poorly fitted or top-dose-only effect
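Human TRb ligand-binding domain at 0.6 uM with 20 nM Texas Red SRC2 peptide in Tris buffer containing 1 uM T3 and 5% DMSO, incubated with compound 5 h at ambient temperature. Total fluorescence (555/632 nm) calculated as parallel + 2 × perpendicular.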
APE1 inh: qHTS Assay for Inhibitors of the Human Apurinic/apyrimidinic Endonuclease 1 (APE1). DNA repair nuclease/redox regulator APEX1 (Homo sapiens), P27695. recombinant APE1, TAMRA/BHQ-2 abasic DNA cleavage fluorescence. Potency, µM (top dose mostly 65.8 µM), without a hit: at the highest dose activity change, negative = inhibition, most hits filed as inhibitors. 350,000 compounds, 0.35% hits. AID 2517, 2012;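 note: plate controls were vehicle for no effect and reference inhibitor for full effect; nearly all actives have a fitted effect of over 55% in size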
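APE1 at 0.75 nM preincubated 15 min at room temperature with compound. Reaction then started with 50 nM double-stranded THF-abasic substrate labelled with TAMRA/BHQ-2, and 525/598 nm fluorescence read kinetically. Activity taken as third-minus-first read difference, normalized to DMSO and NSC13755 controls.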
RECQ1 inh-1: qHTS Assay for Inhibitors of RecQ-Like Dna Helicase 1 (RECQ1); RECQ1 DNA unwinding, red fluorescence kinetic read; Potency, µM (doses to about 57.3 µM), for inactives: top-dose activity, negative = inhibition, actives largely listed as inhibitors; 240,000 compounds, 0.54% hits;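 note: plate controls were vehicle for no effect and no enzyme for full effect; nearly all actives have a fitted effect of over 30% in size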
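RECQ1T1 50 nM; forked duplex (20 bp + 30-nt ss tails) 200 nM, ATP 2 mM final; pH 8.0, 2 mM MgCl2, 2.5 ug/ml poly(dI-dC); 15 min compound preincubation; discontinuous kinetic read over 2 h at RT.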
TRb-SRC2 inh: qHTS for Inhibitors of the Interaction of Thyroid Hormone Receptor and Steroid Receptor Coregulator 2. Thyroid hormone receptor beta (Homo sapiens), P10828. TRbeta-SRC2 peptide binding, fluorescence polarization; receptor liganded with 1 µM T3. Potency, µM (top dose mostly 106 µM), for inactives: at the top dose activity change, negative = inhibition, usual class: inhibitors. 280,000 compounds, 0.065% hits;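 note: plate controls were bound peptide for no effect and peptide without receptor for full effect; nearly all actives have a fitted effect of over 50% in size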
Target sequence (P10828 whole entry, looked up): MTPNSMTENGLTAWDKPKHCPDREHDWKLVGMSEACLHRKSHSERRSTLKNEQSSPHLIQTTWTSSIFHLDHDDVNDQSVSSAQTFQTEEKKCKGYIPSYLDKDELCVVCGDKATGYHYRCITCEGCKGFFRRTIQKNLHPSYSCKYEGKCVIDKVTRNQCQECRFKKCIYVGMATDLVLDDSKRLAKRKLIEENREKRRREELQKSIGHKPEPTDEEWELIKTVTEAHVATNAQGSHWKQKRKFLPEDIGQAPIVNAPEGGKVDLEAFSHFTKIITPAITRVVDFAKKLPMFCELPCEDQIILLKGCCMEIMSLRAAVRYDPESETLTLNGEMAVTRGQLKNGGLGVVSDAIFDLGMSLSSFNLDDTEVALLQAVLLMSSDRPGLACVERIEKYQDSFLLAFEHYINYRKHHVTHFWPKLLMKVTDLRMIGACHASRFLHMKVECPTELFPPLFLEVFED
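Fluorescence polarization of 20 nM Texas Red SRC2 peptide with 0.6 uM human TRb ligand-binding domain, in Tris buffer with 1uM T3 and 5% DMSO. Incubated 5 hr ambient; normalized to unbound and bound controls.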
BLM helicase inh: qHTS Assay for Inhibitors of Bloom's syndrome helicase (BLM); AID 2528, 2010; Potency, µM (series often up to 56.1 µM), for the others: at the top dose activity change, negative = inhibition, actives largely listed as inhibitors; RecQ-like DNA helicase BLM (Homo sapiens), P54132; 350,000 compounds, 0.2% hits; recombinant BLM DNA unwinding, fluorescence dequenching;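 note: plate controls were vehicle for no effect and no enzyme for full effect; nearly all actives have a fitted effect of over 35% in size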
RECQ1 conf: Confirmation qHTS Assay for Inhibitors of RecQ-Like Dna Helicase 1 (RECQ1); 610 compounds, 28% hits; RECQ1 helicase DNA unwinding, fluorescence; shares compounds with RECQ1 inh-1; Potency, µM (highest dose often 229 µM), for the others: at the highest dose activity change, negative = inhibition, most hits filed as inhibitors; note: nearly all actives have a fitted effect of over 45% in size
ADP FP counter: Counterscreen for RECQ1 Inhibitors: ADP Fluorescence Polarization Displacement Assay. shares compounds with RECQ1 inh-1. ADP fluorescence polarization displacement counterscreen. Potency, µM (highest dose often 228 µM), inactives show top-dose activity change, negative = inhibition, most hits filed as inhibitors. 530 compounds, 27% hits. AID 2711, 2010; note: nearly all actives have a fitted effect of over 45% in size
RECQ1 inh-2: Confirmation qHTS Assay for Inhibitors of RecQ-Like Dna Helicase 1 (RECQ1) - Round 2 Cherry Picks; shares compounds with RECQ1 inh-1; recombinant RECQ1 DNA unwinding, red fluorescence; Potency, µM (top dose mostly 119 µM), for inactives: at the highest dose activity, negative = inhibition, actives largely listed as inhibitors; 1,100 compounds, 15% hits; AID 504841, 2011; note: nearly all actives have a fitted effect of over 50% in size
* hit, by the source's call; ? = inconclusive; · = no result shown; ! = repeats disagree; [ ] = dose if it differs, or a comment. Unless noted, calls come from the whole dose curve; as a rule, active = well fitted curve in the direction sought with a large enough effect; inconclusive = small, poorly fitted or top-dose-only effect, or another doubt; inactive = no such curve, though single readings can be large; an effect the other way counts as inactive or inconclusive. Unless noted, % is set by controls: 0 for no effect and ±100 for the full control effect; potency is the fitted concentration of half-maximal effect.

SMILES	RGS12 GoLoco inh	TexasRed fluor	APE1 inh	RECQ1 inh-1	TRb-SRC2 inh	BLM helicase inh	RECQ1 conf	ADP FP counter	RECQ1 inh-2
O=[N+]([O-])c1ccc(NCc2ccccc2)c2nonc12	3.16µM*	2.4%	-3.1%	11.2µM*	-3.7%	-8.1%	20µM*	2.24µM*	44.7µM*
Nc1nc(N)nc(Cl)n1	·	3.4%[201 µM]	·	·	0.5%[201 µM]	·	·	·	·
CCOP(=O)(OCC)C1(O)C(=O)Nc2ccccc21 (centres undefined)	4.1%	-1.0%	-0.7%	-4.5%	1.1%	-3.4%	·	·	·
CNC(=O)O/N=C(\SC)C(=O)N(C)C	·	-3.1%[201 µM]	·	·	-8.6%[201 µM]	·	·	·	·
CC(C)(C)[C@@H](O)/C(=C\c1ccc(Cl)cc1Cl)n1cncn1	·	-1.2%[201 µM]	·	·	-1.8%[201 µM]	·	·	·	·
CC(O)C(C)OC(=O)[C@@H]1C[C@@H]2c3cccc4c3c(cn4C(C)C)C[C@H]2N(C)C1 (some centres undefined)	6.5%	-27.2%	2.6%	35.5µM*!	-3.6%	·	·	·	56.2µM*
CCC(C)NC(=O)c1c(N)n(Cc2ccc3c(c2)OCO3)c2nc3ccccc3nc12 (centres undefined)	-10.0%	-2.7%	-9.9%	?	-27.9%	?	·	·	-4.9%
O=C(CSc1ccc(-c2ccco2)nn1)Nc1ccccc1	-2.6%	-23.9%	?	25.1µM*	-1.6%	-25.3%	·	·	?
CC[C@]1(O)CC(O[C@@H]2CC(N(C)C)C(O)C(C)O2)c2c(cc3c(c2O)C(=O)c2c(O)cccc2C3=O)C1C(=O)OC (some centres undefined)	0.8%	6.0%	14.1µM*	10µM*	-12.3%	28.5%	112µM*	4.47µM*	·
Cc1cc2c(C(C)C)c(O)c(O)c(C=O)c2c(O)c1-c1c(C)cc2c(C(C)C)c(O)c(O)c(C=O)c2c1O	-5.8%	25.1µM*![quencher]	25.1µM*!	14.1µM*!	?	28.2µM*!	22.4µM*	14.1µM*	·
Cc1cc2c(C(F)(F)F)cc(=O)oc2c2c1NCCC2	1.8%	-1.3%	-1.8%	-10.2%	-10.1%	1.1%	·	·	·

High-throughput results from PubChem.
